Molecules are shown by their SMILES. The campaign covered roughly 69,000 compounds. About 8,600 (12%) showed an effect of 50% or more. What follows is part of a selection rich in strong results, with near analogues and random picks from the rest.

The assay relates to Plasmodium berghei. Description: Screen against P. berghei liver stage (PbLuc), transformed with Luciferase, at 10uM. To be noted: tested at 10 uM. Type of assay: functional, HepG2.
As to `COCCC(=O)NC1CCN(CC2(c3cccc(F)c3)CCCC2)CC1`, the INHIBITION is given as 12.3%.

Consider `Cn1ncc(NCc2cccc(F)c2)c(Cl)c1=O`, for which the INHIBITION is reported as -5.25%.

For `CCS(=O)(=O)N1C[C@@H]2COC[C@@H](Cc3nc(C)no3)[C@@H]2C1`, the INHIBITION was 12.1%.

For the compound `CC(=O)N1CCC(c2ccnc(Nc3cc(C(F)(F)F)ccn3)n2)C1` (stereo not drawn), the INHIBITION came to 2.55%.

In the case of `CCn1nc(C)c(CCNC(=O)C2CCCN(C(C)=O)C2)c1C` (stereo not drawn), the INHIBITION was -20.2%.

With `O=C(c1cocn1)N1C[C@@H]2COC[C@]2(COc2cccnc2)C1`, the INHIBITION was 43.9%.

Regarding `Cc1noc(C)c1CN1CC[C@@H](OCC2CC2)[C@@H](Cc2ccccc2)C1`, the INHIBITION was found to be 73.4%.

`Cc1noc(C)c1C(=O)N1CC[C@]2(C[C@@H](OCc3cccnc3)CO2)C1`: the INHIBITION amounted to 10.1%.

Regarding `c1ccc(CCNc2ncnc3c2CCN(Cc2c[nH]cn2)CC3)cc1`, the INHIBITION came out at 37.3%.

As to `COc1ccc(C2Nc3cc(Cl)ccc3C3=NCCN32)cc1CO` (stereo not drawn), the INHIBITION stood at 46%.

`O=C(O)c1ccnc(-c2ccnc(N3CCC4(CCO4)CC3)n2)c1`: the INHIBITION is 40.2%.

As to `COCCN1CCC(CN(CC2CCCO2)C(=O)COC)CC1` (stereo not drawn), the INHIBITION was determined as 26.8%.

`Cn1cccc1C(=O)NCc1cn2c(n1)CN(C(=O)c1ccsc1)CC2`: the INHIBITION turned out to be 61.1%.

Regarding `Cc1ncc(CNC(=O)NCC(C)Oc2ccccc2F)s1` (stereo not drawn), the INHIBITION was found to be -47.3%.

On to `CCc1nnc(SC2CCCN(c3cnn(C)c3)C2=O)n1C` (stereo not drawn), for which the INHIBITION was -30.1%.

In the case of `Cc1ccsc1CN1CCn2c(COc3cccnc3)cnc2C1C` (stereo not drawn), the INHIBITION was 65.7%.

As for `Cc1noc(C)c1CN1CCN(Cc2ccncc2)c2ncccc2C1`, the INHIBITION is listed as 29%.

Turning to `CCn1nc(C)c2c1cnn2CCNS(C)(=O)=O`, the INHIBITION amounted to 16.8%.

`Cc1cc(C)nc(NC2CCC(=O)N(C)C2)n1` (stereo not drawn): the INHIBITION came out at 11.5%.

For `Cc1cnn(CC2CCCN2Cc2noc(-c3ccccc3)n2)c1` (stereo not drawn), the INHIBITION came out at 23.5%.

As for `O=C(CN1C=Nc2ccccc2S1(=O)=O)NCCc1cccs1`, the INHIBITION is 53.8%.

Regarding `Cc1nc(C)n(CC2CCCN2Cc2cc(-c3cccs3)on2)n1` (stereo not drawn), the INHIBITION was 40.65%.

On to `CN1CCCCC1CC(=O)Nc1ccc2ncn(C)c2c1` (stereo not drawn), for which the INHIBITION worked out at 9.41%.

For `CCc1cc(N2CCC(NCCc3ccccc3F)CC2)nc(C)n1`, the INHIBITION is 11%.

Take `COc1ccc(CN2CCO[C@H]3[C@H](Oc4ccccn4)CC[C@@H]32)cc1`: the INHIBITION is listed as 41.2%.

Consider `Cc1cnc(CC2COCCN(Cc3nccn3C)C2)cn1` (stereo not drawn), for which the INHIBITION was 44.1%.

As to `Cc1cc(-c2nn(C)c(Cl)c2CN2CC[C@@](O)(C3CCC3)[C@H](C)C2)no1`, the INHIBITION was 33.9%.

`COc1cc(Cl)ccc1CNC(=O)N(C)C(C)CS(C)(=O)=O` (stereo not drawn): the INHIBITION is 61%.

`Cc1ccc(-c2noc([C@@H]3C[C@H](NC(=O)NC(C)C)CN3C)n2)cc1`: the INHIBITION came out at 23%.

With `c1cn(-c2ccc(N3CCC(NC4CC4)CC3)cc2)cn1`, the INHIBITION is 56.2%.

Consider `COCC1CN(c2ccc(C)nn2)Cc2cnn(CC3CCOCC3)c21` (stereo not drawn), for which the INHIBITION is 13.6%.

With `CCCc1n[nH]c(C2CN(C(=O)c3ccc(C)[nH]c3=O)CCO2)n1` (stereo not drawn), the INHIBITION is on record as 40.2%.

Consider `COc1ccccc1-n1c(C)cc(CNC(=O)NC(C)C)c1C`, for which the INHIBITION is given as 25.1%.

Regarding `O=C(c1ccc(Cl)cc1)N1CCn2c(nn(-c3cccc(Cl)c3)c2=O)C1`, the INHIBITION came out at 54%.

For `COCC(C)NS(=O)(=O)c1ccc(Br)cn1` (stereo not drawn), the INHIBITION is listed as 56%.

In the case of `COc1c(C2CCCN2C(=O)c2c[nH]c3ncccc23)c(C)nn1C` (stereo not drawn), the INHIBITION was 44.3%.

Regarding `COc1ccnc(NC(=O)CSCc2cccnc2)c1`, the INHIBITION is on record as 36.9%.

As for `CCn1ncnc1C(C)NC(=O)C1CCN(C(C)C)CC1` (stereo not drawn), the INHIBITION turned out to be -1.64%.

Take `CC(C)N1CCCn2c(nc(CNC(=O)c3nccn3C)cc2=O)C1`: the INHIBITION is on record as 71.6%.

For `CCNC(=O)NC(=O)C(C)Nc1ccccc1OCCOC` (stereo not drawn), the INHIBITION turned out to be 29.8%.

With `O=C([C@H]1C[C@H]2OCC[C@H]2N(Cc2ccccn2)C1)N1CCCCO1`, the INHIBITION amounted to 5.44%.

For the compound `CCc1cn[nH]c1C1CCN(c2cc(C)c3cccc(OC)c3n2)CC1`, the INHIBITION amounted to 42.7%.

Regarding `COCCN1CCC(CNC(=O)c2cc(Cl)c[nH]2)CC1`, the INHIBITION was 72.3%.

Take `O=C1CO[C@H]2CN(C3CCOCC3)C[C@H]2N1Cc1ccncc1`: the INHIBITION is 22.2%.

Consider `CN(CC(O)C(F)(F)F)C(=O)Nc1cccc(Cn2cccn2)c1` (stereo not drawn), for which the INHIBITION is reported as 13.8%.

`CSc1ccccc1NC(=O)c1ccc(N2CCOCC2)nn1`: the INHIBITION is -117%.

Regarding `O=C(c1cc[nH]n1)N(Cc1ccccc1)CC1CCC1`, the INHIBITION is 72.3%.

As for `CCS(=O)(=O)N1CCC[C@]2(C(=O)N(C)C)CN(c3ccccn3)C[C@@H]2C1`, the INHIBITION is recorded as 4.92%.

For the compound `CC(C)(C)c1ccc(C2(C(=O)NCCS(N)(=O)=O)CC2)cc1`, the INHIBITION is recorded as 68.5%.

Regarding `Cc1cc(NC(=O)Cn2ncc(SCC(N)=O)c(Cl)c2=O)ccc1Br`, the INHIBITION was found to be 49.7%.

For `c1coc(-c2noc(CN3CCCCC3Cn3cncn3)n2)c1` (stereo not drawn), the INHIBITION was 17.4%.

For the compound `CC(C)COc1cncc(N2CCCC(CC(N)=O)C2)n1` (stereo not drawn), the INHIBITION is 4.82%.

Take `O=C(Nc1nncs1)NC1CCCc2c1cnn2CCO` (stereo not drawn): the INHIBITION is 21.7%.

On to `CC(C)CC(=O)N1C[C@@H]2CCN(c3ncccn3)C[C@@H]2C1`, for which the INHIBITION was 44.1%.

As to `O=C1COc2cc(C(=O)NS(=O)(=O)c3ccc(F)c(F)c3)ccc2N1`, the INHIBITION is on record as 41.5%.

Turning to `Cc1c(C(=O)NCC(C)(C)S(C)(=O)=O)cccc1-c1ccccn1`, the INHIBITION is on record as -53.2%.

In the case of `c1ccc(OCC2CC3(CCN(c4ncccn4)CC3)CO2)nc1` (stereo not drawn), the INHIBITION is recorded as -34%.

For `CCOc1cccc(CNc2cnn(CC(C)C)c2CC)c1`, the INHIBITION came out at 39.5%.

For `N#CCCn1nc(C(F)(F)F)c2c1CCCC2`, the INHIBITION is 42.6%.

`CN(C)S(=O)(=O)N1C[C@@H]2C[C@H](C(=O)Nc3cccnc3)[C@H](C1)O2`: the INHIBITION amounted to 43.9%.

Consider `NC(=O)C1=NC2=NS(=O)(=O)c3ccccc3N2N1Cc1ccccc1Cl`, for which the INHIBITION was 30.8%.

For the compound `CNc1ncccc1CN1CCC1c1cc(N)nc(C)n1` (stereo not drawn), the INHIBITION is 10.9%.

`CCn1cnnc1CNC(=O)N1CCN(c2ccc(OC)cc2)CC1`: the INHIBITION turned out to be 36.1%.

These data come from ChEMBL document CHEMBL4513216, “Probing the Open Global Health Chemical Diversity Library for Multistage-Active Starting Points for Next-Generation Antimalarials” (ACS Infect Dis, 2020).
